Measurements from ChEMBL document CHEMBL3433997, “St. Jude Leishmania screening dataset” (2016).

How the values were obtained:
Format in all cases: functional
[1] = molecular target: Solute carrier family 2, facilitated glucose transporter member 1 (Homo sapiens) (UniProt P11166); test: ST_JUDE_LEISH: Cytotoxicity at 2uM final concentration against transgenic Leishmania Mexicana promastigotes LmGLUT1 that are glucose transport deficient and complemented with the human glucose transporter GLUT1. Activity is measured by DNA content using SYBR green in vitro
Sequence of Solute carrier family 2, facilitated glucose transporter member 1 (Homo sapiens) (P11166 whole entry): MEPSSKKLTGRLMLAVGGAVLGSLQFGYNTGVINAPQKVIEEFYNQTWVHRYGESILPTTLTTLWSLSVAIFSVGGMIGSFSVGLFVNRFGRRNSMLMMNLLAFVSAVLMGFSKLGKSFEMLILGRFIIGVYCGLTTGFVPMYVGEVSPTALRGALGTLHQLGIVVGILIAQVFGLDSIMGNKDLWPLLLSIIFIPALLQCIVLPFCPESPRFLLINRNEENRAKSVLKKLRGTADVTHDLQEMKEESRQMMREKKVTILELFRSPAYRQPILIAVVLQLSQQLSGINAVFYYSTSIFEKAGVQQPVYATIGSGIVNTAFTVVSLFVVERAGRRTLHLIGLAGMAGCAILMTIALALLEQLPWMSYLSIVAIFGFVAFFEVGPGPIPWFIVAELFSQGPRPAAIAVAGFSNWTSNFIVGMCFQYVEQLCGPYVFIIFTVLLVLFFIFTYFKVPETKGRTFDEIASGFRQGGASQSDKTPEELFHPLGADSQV

[2] = molecular target: Hexose transporter 1 (Plasmodium falciparum) (UniProt O97467); test: ST_JUDE_LEISH: Cytotoxicity at 2uM final concentration against transgenic Leishmania Mexicana promastigotes LmPfHT that are glucose transport deficient and complemented with the Plasmodium falciparum hexose transporter. Activity is measured by DNA content using SYBR green in vitro
[3] = molecular target: Glucose transporter (Leishmania mexicana) (UniProt O61059); test: ST_JUDE_LEISH: Cytotoxicity at 2uM final concentration against transgenic Leishmania Mexicana promastigotes LmGT2 that are glucose transport deficient and complemented with the L. Mexicana glucose transporter 2. Activity is measured by DNA content using SYBR green in vitro

**Q.** What does the source list for `COc1ccc(Cc2c(Cl)nc3nc(N)nc(N)c3c2C)c(OC)c1OC`?
**A.** inhibition [1]: 5.35%; inhibition [2]: 12.4%; inhibition [3]: 5.26%

**Q.** Which results are given for `O=C(COC(=O)c1cccc(S(=O)(=O)N2CCc3ccccc32)c1)NNC(=O)c1cccs1`?
**A.** inhibition [1]: 4.4%; inhibition [2]: 4.13%; inhibition [3]: 2.91%

**Q.** Which results are given for `CCCNCc1ccc(-c2ccc(CN(Cc3ccc4c(c3)OCO4)C(=O)Cc3cccnc3)cc2)nc1`?
**A.** inhibition [1]: 23.9%; inhibition [2]: 15.2%; inhibition [3]: 10.2%

**Q.** For `NC1=NC(c2ccccc2)(c2ccccc2)C(=O)N1Cc1ccc(-c2cccnc2)cc1`, which inhibition [1] is on record?
**A.** 2.71%

**Q.** And the inhibition [2]?
**A.** 1.53%

**Q.** And the inhibition [3]?
**A.** 0.52%

**Q.** What does the source list for `O=C(Nc1ccc(OC2CCN(Cc3ccsc3)CC2)c(Cl)c1)c1ccc(F)cc1`?
**A.** inhibition [1]: 4.89%; inhibition [2]: 2.78%; inhibition [3]: 2.62%

**Q.** For `OC(CNCc1ccccc1OCc1ccccc1)c1cccc(I)c1` (stereo not given), which inhibition [1] is on record?
**A.** 3.99%

**Q.** And the inhibition [2]?
**A.** 5.42%

**Q.** What about the inhibition [3] of the same compound?
**A.** 0.61%

**Q.** How did the inhibition [1] turn out when `CC(C)Cn1c(Sc2ccc(C#N)c([N+](=O)[O-])c2)nnc1-c1ccccc1Cl` was run?
**A.** 3.45%

**Q.** What about the inhibition [2] of the same compound?
**A.** 4.02%

**Q.** What about the inhibition [3] of the same compound?
**A.** -0.31%

**Q.** Which inhibition [1] does the source give for `Cc1cc(OCCN2CCCCC2)ccc1NC(=O)c1cccc2c(=O)n(Cc3ccc(Cl)cc3)cnc12` here?
**A.** 103%

**Q.** And the inhibition [2]?
**A.** 104%

**Q.** And the inhibition [3]?
**A.** 105%

**Q.** Which results are given for `COc1ccc(CC2(c3ccc(F)cc3)N=C(N)N(CCCc3cccnc3)C2=O)cc1` (stereo not given)?
**A.** inhibition [1]: 2.7%; inhibition [2]: 1.49%; inhibition [3]: 2.08%

**Q.** For `CC1CN(C(=O)c2sc3ccccc3c2Cl)CC(C)O1` (stereo not given), which inhibition [1] is on record?
**A.** -2.33%

**Q.** What about the inhibition [2] of the same compound?
**A.** 0.96%

**Q.** What about the inhibition [3] of the same compound?
**A.** 0.74%

**Q.** What does the source list for `Nc1c2c(nc3ccc(NC(=O)CCCc4ccccc4)cc13)CCCC2`?
**A.** inhibition [1]: 1.07%; inhibition [2]: 1.78%; inhibition [3]: 0.12%

**Q.** For `O=C(c1cccc(-c2cccc(-c3nc4cc(F)ccc4[nH]3)c2)c1)N1CCCCC1CN1CCC(O)C1` (stereo not given), which inhibition [1] is on record?
**A.** 0.52%

**Q.** What about the inhibition [2] of the same compound?
**A.** -0.32%

**Q.** And the inhibition [3]?
**A.** 0.51%

**Q.** With `COc1ccc2ncc(Cl)c([C@@H](O)CN3CCC(NCc4cc5c(cn4)OCCO5)CC3)c2c1` as the compound, how does the inhibition [1] read?
**A.** 9.54%

**Q.** And the inhibition [2]?
**A.** 10.5%

**Q.** What about the inhibition [3] of the same compound?
**A.** 1.19%

**Q.** `O=C(NCC(c1ccc(C(F)(F)F)cc1)N1CCCC1)c1cc(-c2ccncc2)c(-c2cccc(O)c2)o1` (stereo not given) was tested. Which inhibition [1] did it give?
**A.** 0.81%

**Q.** What about the inhibition [2] of the same compound?
**A.** -0.82%

**Q.** And the inhibition [3]?
**A.** -0.08%

**Q.** How did the inhibition [1] turn out when `CCOc1cc[nH]c(=O)n1` was run?
**A.** -0.65%

**Q.** And the inhibition [2]?
**A.** 2.36%

**Q.** And the inhibition [3]?
**A.** -0.68%

**Q.** For `c1cn(CCCNc2ncc(-c3ccsc3)c(-c3nccs3)n2)cn1`, which inhibition [1] is on record?
**A.** 11%

**Q.** What about the inhibition [2] of the same compound?
**A.** 10.1%

**Q.** And the inhibition [3]?
**A.** 9.4%

**Q.** Which results are given for `Cc1cc(N[C@@H](Cc2ccccc2)C(=O)NCCc2ccccc2)nc(NCCc2ccc(F)cc2)n1`?
**A.** inhibition [1]: -1.91%; inhibition [2]: -1.86%; inhibition [3]: -1.12%

**Q.** With `CC(=O)Nc1ncc(C(=O)Nc2ccc(-c3cccc(-c4nc5cc(C(F)(F)F)ccc5[nH]4)c3)cc2)s1` as the compound, how does the inhibition [1] read?
**A.** -2.18%

**Q.** What about the inhibition [2] of the same compound?
**A.** -2.1%

**Q.** And the inhibition [3]?
**A.** -2.74%

**Q.** With `FC(F)(F)c1cnc(Sc2nnc(-c3ccco3)o2)c(Cl)c1` as the compound, how does the inhibition [1] read?
**A.** 17.1%

**Q.** And the inhibition [2]?
**A.** 12.9%

**Q.** And the inhibition [3]?
**A.** 11.8%

**Q.** What does the source list for `O=C(Nc1cccc(CN2CCCN(Cc3ccc(O)cc3)CC2)c1)c1cc2ccccc2s1`?
**A.** inhibition [1]: -1.48%; inhibition [2]: 1.71%; inhibition [3]: -2.92%

**Q.** Which results are given for `CCOC(=O)c1ccc(NC(=O)NC2CCN(CCCCCNC(=O)/C=C/c3ccc(Cl)c(Cl)c3)C2)cc1` (stereo not given)?
**A.** inhibition [1]: 2.05%; inhibition [2]: 0%; inhibition [3]: 0.92%

**Q.** Which results are given for `COc1ccc(COc2cc(NCCCN)nc3ccccc23)cc1`?
**A.** inhibition [1]: 4.66%; inhibition [2]: 6.16%; inhibition [3]: 4.46%

**Q.** What does the source list for `CCOc1cc2c(cc1OCC)C(c1cc(OC)c(O)cc1Cl)NCC2` (stereo not given)?
**A.** inhibition [1]: 2.01%; inhibition [2]: 0.45%; inhibition [3]: 2.79%

**Q.** `Cn1nc2ccc3ccccc3c2nc1=N` was tested. Which inhibition [1] did it give?
**A.** 59.2%

**Q.** What about the inhibition [2] of the same compound?
**A.** 44.1%

**Q.** What about the inhibition [3] of the same compound?
**A.** 18.6%

**Q.** Which inhibition [1] does the source give for `Cc1cc(-c2cccc(CNC3CCN(C)CC3)c2)ccc1S(=O)(=O)NC1CCC1` here?
**A.** 2.28%

**Q.** What about the inhibition [2] of the same compound?
**A.** 1.62%

**Q.** And the inhibition [3]?
**A.** 0.45%
